89 compounds from PubChem BioAssay AID602252 (Broad Institute, 2012) can be followed below.

A word on the inhibition: it is the change of the read-out against control, counted positive when it falls.

Hit rate of the full screen: of about 300,000 compounds, about 2,700 (0.9%) were called active. Only a selection was taken, and actives are over-represented in it overall. A number with no mark means an inactive call.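 How the source made its calls: active means mean inhibition of at least 30% with at least half of replicates also reaching 30%; inconclusive means no clear call, values can overlap the other calls; inactive means the rest.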

The target in this test is Golgi-associated PDZ and coiled-coil motif-containing protein (Homo sapiens) (UniProt Q9HD26). As to the kind of experiment: untagged CAL PDZ binding inhibitors, primary screen, biochemical, fluorescence polarization, HTS (AID 602252).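 Further: 0% = DMSO neutral control and 100% = excess unlabeled competitor peptide PRC23.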 The conditions noted are these: purified CAL PDZ, TMR-peptide fluorescence polarization, 1 h; at 24.9 µM; hits give high values.
For `O=C1NC(c2ccc(-c3ccccc3[N+](=O)[O-])o2)C(C(=O)c2ccc(Cl)cc2)C(O)(C(F)(F)F)N1` (centres undefined), the inhibition was -0.998%.

Regarding `NN=C(NN=Cc1ccccc1)c1ccccc1`, the inhibition is -2.94%.

As to `Fc1ccc2cnc(-c3ccccc3)cc2c1`, the inhibition is -0.668%.

With `Oc1[nH]c2ccccc2c1N=Nc1c(F)c(F)c(F)c(F)c1F`, the inhibition is -3.27%.

For the compound `O=C(NCCc1ccccc1)c1cccc(NC(=O)c2ccccc2)c1`, the inhibition is -3.44%.

On to `CN(C)S(=O)(=O)c1cccc(NC(=S)NCc2ccc3c(c2)OCO3)c1`, for which the inhibition is -4.92%.

As for `CSCCC(NS(=O)(=O)c1ccc(C)cc1)C(=O)N1CCCC1` (centres undefined), the inhibition was 68.8% (active).

For `O=C(CN1CCN(c2ccccn2)CC1)NC1CCCCC1`, the inhibition was 11.4%.

For the compound `Cc1cccc(CC2(O)C(=O)Nc3ccccc32)n1` (centres undefined), the inhibition was 3.12%.

For the compound `COC1C(CO)OC(n2cnc3c(=S)nc(N)[nH]c32)C1O` (centres undefined), the inhibition was -4.66%.

For `O=[N+]([O-])c1ccc(NS(=O)(=O)c2ccccc2)c(Cl)c1`, the inhibition was -10.2%.

With `COc1ccc(CNCCCn2cnc3c(OCc4ccccc4)ncnc32)cc1`, the inhibition was -2.18%.

Consider `CC(=O)NC(=S)Nc1ccc(NC(=S)NC(=O)c2ccc([N+](=O)[O-])cc2)cc1`, for which the inhibition is 56.3% (active).

Consider `COc1ccc(C(=O)Nc2cccc(/C=C(/CCC(=O)O)c3nc4ccccc4s3)c2)cc1`, for which the inhibition is -1.62%.

On to `O=C(CNC(=O)c1ccccc1F)c1ccc(Br)cc1`, for which the inhibition was 57.3% (active).

Take `CCc1cc(C(=O)Nc2nnc(C3CC3)s2)sc1C`: the inhibition is -1.8%.

Turning to `CCOC(=O)C1CCCN(C(=O)C2CCN(S(=O)(=O)c3ccc(Cl)c(C(F)(F)F)c3)CC2)C1` (centres undefined), the inhibition was -2.17%.

Consider `O=C(NCCc1c[nH]c2ccc(Cl)cc12)c1ccc([N+](=O)[O-])cc1`, for which the inhibition is -7.41%.

Regarding `COc1ccc(Cc2nnc(NC(=O)c3ccc(OC)cc3OC)s2)cc1`, the inhibition was -2.81%.

With `Cc1cccc(C=CC(=O)c2ccc(Cl)cc2)c1`, the inhibition was -5.84%.

For `Cn1cccc1/C=C1\SC(=O)N(CC(=O)Nc2ccc(F)cc2)C1=O`, the inhibition is -5.97%.

On to `CN(CCc1ccccc1)C(=O)c1cccc(NC(=O)Cc2cccc(NC(=O)C3CCCN(C(=O)C4CCC4)C3)c2)c1` (centres undefined), for which the inhibition is -1.08%.

Take `Cc1ccc(C(=O)N2CCCC(c3ccccc3)=N2)cc1`: the inhibition is 4.38%.

On to `C/C(=C\c1ccco1)CN1CCC(N2CCC(C(=O)N3CCOCC3)CC2)CC1`, for which the inhibition is 5.25%.

In the case of `NC(=O)C1(N2CCCC2)CCN(Cc2ccccc2)CC1`, the inhibition was -1.05%.

With `NC(=S)N/N=C/c1ccc([N+](=O)[O-])cc1`, the inhibition was 1.65%.

Regarding `CSc1ccccc1NC(=O)c1cc(Cl)sc1Cl`, the inhibition is 35% (active).

`CC[C@]12c3[nH]c4cc(CCC(=O)N(C)C)ccc4c3CCN1C(=O)[C@@H](CC(=O)NCC13CC4CC(CC(C4)C1)C3)C[C@@H]2C(=O)N1CCN(C(=O)C2CC2)CC1`: the inhibition is 5.74%.

In the case of `CN1c2ccc(C=O)c3c(C=O)ccc(c23)N(C)C1(C)C`, the inhibition was 67% (active).

Regarding `O=C(Cn1cnc2cc([N+](=O)[O-])ccc2c1=O)NC(=O)NCc1ccccc1`, the inhibition was 65.7% (active).

On to `Cc1ccccc1OC/C(O)=C(\C#N)c1nc2ccccc2[nH]1`, for which the inhibition is 4.87%.

Consider `CC(=O)c1cccc(-c2ccc(CN3C(CC(C)C)C(=O)N(Cc4cn(CC5CCCCC5)nn4)CCS3(=O)=O)cc2)c1` (centres undefined), for which the inhibition was -1.77%.

Consider `COc1ccc(S(=O)(=O)N2CCOCC2)cc1NC(=O)c1ccc(OCC(C)C)c(OC)c1`, for which the inhibition is -4%.

For `COc1ccc(C)cc1NC(=O)Nc1ccccc1SC`, the inhibition is -2.98%.

`COc1cccc(NC(=O)N2CCC(NC(=O)C(Cc3cccc(C)c3)NC(C)=O)CC2)c1` (centres undefined): the inhibition was -5.2%.

On to `O=[N+]([O-])c1ccc(COc2ccccc2CN2CCOCC2)cc1`, for which the inhibition is 0.702%.

As to `O=C(CSC(=S)N1CCOCC1)c1ccccc1`, the inhibition was 0.137%.

As for `COc1ccc(CCNC(=O)c2ccc(NC(=O)CC3SC(N4CCCCC4)=NC3=O)cc2)cc1OC` (centres undefined), the inhibition is -1.27%.

For `COc1ccc(CNC(=O)C[C@H]2C[C@H](C(=O)N3CCOCC3)[C@@]3(C)c4[nH]c5cc(CCC(=O)N(C)C)ccc5c4CCN3C2=O)cc1OC`, the inhibition was -5.01%.

For the compound `CCCCCCCCNS(=O)(=O)CCNC1CCCCC1`, the inhibition is 0.068%.

Regarding `CCOC(=O)c1nnn(-c2nc(OC)nc(N(C)C)n2)c1-c1ccccc1`, the inhibition is 14.6%.

As for `CCC(=O)Nc1ccc2c(c1)nc(CCN1CCN(c3ccccn3)CC1)n2C`, the inhibition is -15.1%.

Regarding `COc1cc(/C=C/C(=O)Nc2ccc(OC)c(S(=O)(=O)N3CCOCC3)c2)ccc1OCC#N`, the inhibition is -3.83%.

For the compound `Cc1ccc(N=Cc2c(O)cc(C)oc2=O)c(C)c1`, the inhibition was -1.38%.

For `CCCNC(=O)c1c(Cl)cnn1-c1ccc(C)cc1`, the inhibition was 4.34%.

Take `COc1cccc(CNC(=O)CCC2CCCN(C(=O)c3ccoc3C)C2)c1` (centres undefined): the inhibition is 56.3% (active).

Take `C=CCC[C@H](Cc1ccc(F)cc1)C(=O)OC[C@@H](Cc1c[nH]c2ccccc12)NC(=O)[C@H](CC=C)CC(=O)N[C@H](CO)Cc1ccccc1`: the inhibition is -1.97%.

Turning to `O=C(NCCC(=O)N1O[C@@H]2C=C[C@H]1C2)OCC1c2ccccc2-c2ccccc21`, the inhibition was -5.2%.

Regarding `CN(c1ccc(OCC(=O)NC2=NCCS2)cc1)S(=O)(=O)c1ccc(F)cc1`, the inhibition is 81.4% (active).

As for `O=C(NNC(=O)c1ccccc1O)c1ccccc1O`, the inhibition was -3.61%.

As for `COc1ccccc1NC(=O)COC(=O)CNC(=O)C1CCCCC1`, the inhibition is -1.86%.

Take `C=CCn1c(COc2ccccc2F)nnc1SCC(=O)N1CC(=O)Nc2ccccc21`: the inhibition was 56% (active).

`Cc1cn(C2CC(O)C(CO)O2)c(=O)n(CCCc2ccccc2)c1=O` (centres undefined): the inhibition was -2.38%.

As to `O=C(c1cccc(S(=O)(=O)N2CCCCCC2)c1)N1CCN(Cc2ccccc2)CC1`, the inhibition was -6.1%.

As for `CCN(CC)S(=O)(=O)c1ccc(Cl)c(C(=O)NCCN2CCOCC2)c1`, the inhibition was 34.1% (active).

On to `CSCC(NS(=O)(=O)c1ccc(C)cc1)C(=O)O` (centres undefined), for which the inhibition was 2.04%.

Consider `CN(C)CCNC(=O)c1ccc(Cl)c2cc3ccccc3nc12`, for which the inhibition was -3.6%.

With `CC(C)c1nc2ccc(C(=O)O)cc2[nH]1`, the inhibition is 1.18%.

As to `Cc1ccc(S(=O)(=O)NC2CCCCCC2)cc1`, the inhibition was 0.011%.

As to `CN1CCN(C(=O)c2ccc(-c3ccc(Br)cc3)o2)CC1`, the inhibition was -4.62%.

As to `O=S(=O)(Nc1ccc2ccccc2c1)N1CCCCC1`, the inhibition was -5.99%.

As for `Cc1csc(NC(=O)C2CCN(S(=O)(=O)c3ccccc3)CC2)n1`, the inhibition was 3.13%.

Consider `COC(=O)[C@]1(Cc2ccccc2)N[C@H](CN(C)S(=O)(=O)c2ccc(OC(F)(F)F)cc2)[C@@H]2C(=O)N(Cc3ccccc3)C(=O)[C@@H]21`, for which the inhibition is -5.9%.

For the compound `O=C(NC1CCCCC1)N1CCc2[nH]c3ccccc3c2C1`, the inhibition is 73.4% (active).

Take `CN(C(=O)c1cccc(NC(=O)C2CCN(C(=O)OC(C)(C)C)CC2)c1)C1CCC1`: the inhibition is -3.04%.

On to `O=C(Nc1cccc(S(=O)(=O)N2CCCCC2)c1)c1cncc(Br)c1`, for which the inhibition is 0.772%.

For the compound `CCCCn1c(N)c(N(CCOC)C(=O)c2cccc(S(=O)(=O)N3CCCCC3)c2)c(=O)[nH]c1=O`, the inhibition is -4.58%.

As for `OC(COc1ccccc1)CN1CCN(c2cccc(Cl)c2)CC1` (centres undefined), the inhibition is -5.9%.

Take `O=C(/C=C/c1c(F)cccc1Cl)Nc1nn[nH]n1`: the inhibition is 133% (active).

Consider `COc1ccc(CC(=O)NC(C)c2ccc(Cl)c(Cl)c2)cc1S(=O)(=O)N1CCOCC1` (centres undefined), for which the inhibition is -1.91%.

For `CC(C)C[C@H]1CN([C@@H](CC(C)C)CN2CCC[C@@H]2CN2C(=O)C(=O)NC[C@@H]2Cc2ccccc2)C(=O)C(=O)N1CCc1ccccc1`, the inhibition was -2.72%.

For the compound `COc1ccc2[nH]c3c(c2c1)CCN1C(=O)C(CC(=O)NCCc2ccccn2)C[C@H](C(=O)N2CCOCC2)[C@@]31C` (some centres undefined), the inhibition is -8.9%.

In the case of `CC(C)(C)NS(=O)(=O)NC(=O)C1=C(N2CCCC2)COC1=O`, the inhibition is -3.4%.

With `COc1ccc(NC(=O)C(C)N2c3cccc4cccc(c34)S2(=O)=O)c(OC)c1` (centres undefined), the inhibition is 62.5% (active).

For the compound `COc1cc(/C=C/c2ccc(/C=C/c3cc(OC)c(OC)c(OC)c3)cc2)cc(OC)c1OC`, the inhibition was -6.47%.

Consider `CC12CCCCC1=CC(=O)CC2` (centres undefined), for which the inhibition is 28.3%.

As to `Cc1[nH]c2c(C(=O)N3CCCC(CCC(=O)NCc4ccccc4F)C3)cccc2c1C` (centres undefined), the inhibition was 46.8% (active).

Regarding `Cc1cccc(OC(=O)c2sc3ncn(C)c(=O)c3c2C)c1`, the inhibition was -1.6%.

On to `O=C(Nc1cccc(S(=O)(=O)N2CCOCC2)c1)C12CC3CC(CC(C3)C1)C2`, for which the inhibition was -2.14%.

Consider `CN(Cc1ccccc1)C(=O)COc1ccccc1`, for which the inhibition is 34.5% (active).

`CCOC(=O)CNC(=O)/C=C/c1c(Cl)cccc1Cl`: the inhibition is -4.11%.

In the case of `CCOC(=O)c1sc(NC(=O)c2cc(S(=O)(=O)N3CCOCC3)ccc2C)nc1C`, the inhibition was -2.78%.

As to `O=C(C1CCN(C2CCN(Cc3cccc4c3OCO4)CC2)CC1)N1CCOCC1`, the inhibition is 37.8% (active).

Take `O=C(COC(=O)c1ccccn1)NNC(=O)c1ccc(Br)cc1`: the inhibition was -0.344%.

With `COc1cc(/C=C2/C(=O)ON=C2C)ccc1OCc1ccccc1F`, the inhibition is -3.18%.

For the compound `COc1cc2c(cc1OC)C(Cc1cc(OC)c(OC)cc1[N+](=O)[O-])=NCC2`, the inhibition was -3.58%.

In the case of `Cc1c(NC(=O)CCCOc2ccccc2)cccc1[N+](=O)[O-]`, the inhibition is 47.4% (active).

On to `CCCn1c(=O)c(C(=O)Nc2cc(C)ccn2)c(O)c2ccccc21`, for which the inhibition is -3.7%.

Take `Cn1c(CCN2CCCCCC2)nc2cc(NC(=O)Nc3ccccc3)ccc21`: the inhibition was 49.1% (active).
